Source: PubChem BioAssay AID1508600 (Functional Genomics Laboratory (NCATS/FGL), 2020)
About 3,700 (7%) of roughly 53,000 sequences were called active. This excerpt belongs to a sample that is enriched for actives. Values without a mark were called inactive.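 The calls were made as follows: active = gene knockdowns whose robust z-score for IL-1 alpha signal is at least 2 or at most -2, so actives lie on both sides; inactive = the rest.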

Assay: Components of the Cytosolic LPS Sensing Pathway: Gene Identification via Genome-wide siRNA Screen;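 also: robust z of the log signal after scaling to non-targeting control siRNA wells of the plate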
Conditions: RAW264.7 macrophages, IL-1a HTRF, actives lie on both sides, screened at 100 nM (by protocol), cells primed 5 h with Pam3CSK4 first
Procedure, shortened: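 RAW264.7 mouse macrophages reverse-transfected with single siRNAs (100 nM final) for 48h, primed with Pam3CSK4 for 5 hours, then transfected with LipidA for 24 hour. Supernatant IL-1a read by HTRF; values normalized to negative-control median, log-transformed robust z-scores.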
With GCUCUCAUUAGCAUUAUCGTT against Gria1 the z-score was 0.21. For GGUGGCUAUAACAGAGCCUTT against Rdh18-ps, the z-score was 0.173. In the case of GGAAACUGCAUUCAAGCCATT against Apod, the z-score is reported as -0.191. GAUGGUCAUCCUUCCUUUATT against Olfr341 showed a z-score of -0.737. GCUUGUUGCCUAGGACCUATT against Eif1ad gave a z-score of -1.14. Work on GCUGUUUCAAAAGUCAUAUTT against Col11a1 yielded a z-score of 1.96. GCAUGCUAGAAGCUAAAAATT against Golga3 showed a z-score of 1.48. With “CGGGACACUUGAAUUGGCUTT against Frmd4a” the z-score was -2.25 (active). With GCUUGAUGACUACCACUGATT against Rrp36 the z-score was 0.496. In the case of GCUUACCUGCUGUCUUAAUTT against F630003A18Rik, the z-score is reported as 0.42. For GGAGAUCCUGGAAGACUUCTT against Ocstamp, the z-score was 2.18 (active). For GGAGGGCAGAUCUACGAUGTT against Aars, the z-score was 0.182. GAGACAAUUGUAACAUUCUTT against Olfr176 gave a z-score of 1.2. Work on GGUUGUUAUGGUCUCAUAUTT against Lrrc40 yielded a z-score of -0.62. For GCCUUACUACUACAACAACTT against Prpf40b, the z-score was 2.08 (active). Work on CCGAAUAUCGAGUUCCCAATT against Ceacam20 yielded a z-score of -0.0196. For GGAACAAGUUUGUGCUUUCTT against Cpd, the z-score was 0.728. With GGCUACAAAGGAGUUCCUATT against Sgf29 the z-score was 0.516. Sequence CCUCUCUAGGCCAUGUUCUTT against 1110008P14Rik has a z-score of 0.381. Sequence GGAGAAGGUUUUGAUGUGGTT against Drg1 has a z-score of -1.31. In the case of “GGCUGAAGAGGAUCGGUACTT against Atpif1”, the z-score is reported as 2.08 (active). In the case of GGCACAAACUAGAUGCAGATT against Ccdc68, the z-score is reported as -0.669. For GGGCCACUGCCAAAUACUATT against 2510009E07Rik, the z-score was 3.33 (active). For CCUUUGAUCAAUUCUGAGUTT against Glb1, the z-score was -0.554. For CGACAAGAAAACAUACUAGTT against Gins4, the z-score was 2.28 (active). With CGCUCUAGGAAAACAAUGUTT against Klb the z-score was -0.614. With GGCAGAUACUUCUCUGGAGTT against Sdc4 the z-score was -0.498. For GCCAUGCACUAACUUGAAUTT against Adamts4, the z-score was -0.0391. In the case of GGAAAGAAUGAGGAUGUGGTT against Pitx2, the z-score is reported as -2.07 (active). Sequence GGAGAAAGGCAUCUUCAAATT against Spdef has a z-score of 0.0302. GGCAGUAGUGAACAGAGACTT against Krt222 showed a z-score of -0.199. Sequence GGAAGCAACUUGGAAUUUGTT against Ctnna3 has a z-score of 0.886. For GCAGGUCUAAAACUCUCAUTT against Sfmbt1, the z-score was 2.38 (active). For GGAUGACGAAGCCUAUGAUTT against Nacc2, the z-score was -1.16. GGAUUUGACCGGCUAAUACTT against Snrnp40 showed a z-score of -0.776. In the case of CCUACUGGUUGAAAAUAUUTT against Tceanc2, the z-score is reported as 1.16. With GGUUGUACUGAGUAGCUGGTT against Slc7a4 the z-score was 0.997. For CCUCGUUACAUCCUCCCUGTT against Pold1, the z-score was -0.142. GCAUGCCCGUAAUCAAGUGTT against Racgap1 gave a z-score of 0.104. CCAUCUCAUUCCUUACCAGTT against Gm4736 gave a z-score of -1.79. Work on GCCGUGCAAAGUUUAUUCATT against Nme8 yielded a z-score of 1.06. With GGGACAACACUCUUUUACUTT against Nab2 the z-score was 0.696. GGAUAACCUUGAGUAGGUGTT against Olfr906 gave a z-score of 0.484. CGCUGCAUUAAAGACUAAATT against Kcnj10 gave a z-score of 0.414. GAAGCGAUGCUCAGAUCCATT against Serpina1d showed a z-score of 0.136. For GGAUUCAGCAAAUGCUUCCTT against Rcor3, the z-score was 2.31 (active). Sequence GCAGAGACGUGAUUGAUCGTT against H2bc18 has a z-score of -1.17. With GGAAGUAUGUGUUUCUCAGTT against Prr9 the z-score was -2.41 (active). With GGUGACAUAUUUGAAGUGGTT against Dmwd the z-score was -0.000303. GGUGAUGGAAGUUAGUGUGTT against Bet1 gave a z-score of -1.34. Work on CCAAUGAGAGUUCUAUGAUTT against Cxxc4 yielded a z-score of -0.192. For GGUCACUUCAUCCAUAGCUTT against Atmin, the z-score was -1.79. Sequence GGACAAGAGGAGCUUUUGCTT against Id3 has a z-score of -0.446. GCAGCUAAAACAAGUUUGATT against Sntg2 showed a z-score of -0.565. Sequence GGAGUUUCUUCAGUUCCUUTT against Dld has a z-score of 0.87. With GCGAUUGUCCAAGAAUUCCTT against Crcp the z-score was 0.822. Work on GCUAGUGGUAAGUCAACCATT against Iqsec1 yielded a z-score of -0.882. With GCAUCCUUGACCGAUACUATT against Psmb2 the z-score was -2.78 (active). For GGACCGUCAGUGUCAUGGATT against Zfp397, the z-score was -2.55 (active). With GGCCAGAAGAUCUUCACCATT against Furin the z-score was 0.449. GGAUCCUCUCAUUAAGAAATT against Gabra1 showed a z-score of -1.15. In the case of CCCGAUUAUCUAGUGAUACTT against Sbk1, the z-score is reported as 0.311. In the case of CGGCACUGUCAUAAGUGUGTT against Utp4, the z-score is reported as 2.39 (active). Work on GCAAGACGCACUGUUACUGTT against Fam214a yielded a z-score of 0.196. GCUGUGACUCUACUGGAGGTT against Zfp397 gave a z-score of 0.746. For AUAAGAUGUUGCUCGGAACTT against Olfr1193, the z-score was 1.26. GGCUCCUAACUCACUGGGATT against Ormdl1 gave a z-score of 0.0548. Sequence GGGAGACAAUCGUUUUAGCTT against Tgfbi has a z-score of 0.698. With GCUGGAUGGAGGCAAAGCATT against C1ql1 the z-score was -1.38. With GGGAAGCAAAUCUAUACCCTT against Tnfrsf11a the z-score was -0.243. For GACACCUACUUCAUUGGCCTT against Olfr1245, the z-score was -1.23. For GCUACUCAUUUAGCAGAGATT against Olfr76, the z-score was -0.887. Sequence GGAGGAGGCAGAAACAACATT against Tex46 has a z-score of 1.87. “GGUCAACAUUAAAAUACUGTT against Map2k4” showed a z-score of -0.0649. Work on GGCGGCCUAUAUGAGGUUCTT against Cftr yielded a z-score of 0.548. In the case of CAGGAUUCCUUGGACAUACTT against Olfr477, the z-score is reported as -0.559. Work on CCAAUGACUUCUGGUUAGATT against Tdpoz1 yielded a z-score of 0.665. For GCCGGUUGGAACAAAAGGCTT against E130018O15Rik, the z-score was 0.993. GCUUCAAUGAGGAGUAUCUTT against Smpdl3b gave a z-score of -0.617. GGUACAAUGUUCAUACCAATT against Rab9b gave a z-score of 0.528. In the case of GGACAGAGUUACCUAGGCATT against Ticrr, the z-score is reported as -2.81 (active). For GGCAAUGAAUUUAACAAUCTT against Zfp874a, the z-score was -0.351. GCUAGAAAAAAAUCAGUUGTT against Eif2a showed a z-score of 0.6. With CGUGGCUAAACAAAGAGCUTT against Sass6 the z-score was -0.841. With CCAUGUCCUAACCUGAAACTT against Zic5 the z-score was 0.372. With GGUGCCUUCUGUAAACGAGTT against Foxc2 the z-score was 2.81 (active). With GGAAUUAACGUGUUUCUGUTT against Tor1aip2 the z-score was 1.14. In the case of GGAAAACAGCUUUGAUUGGTT against Tmem232, the z-score is reported as 0.868. With GGACAGCUUCAUCAAGCCUTT against Cep89 the z-score was -0.628. GGUGGAGUUUCUCAAAAGCTT against Kcnc3 showed a z-score of 0.0264. GGAUUGUCAGAGAAAGAGATT against Syt3 gave a z-score of -0.751. CGGCCUCCAUGUUAAGAUATT against Csf2rb2 gave a z-score of -0.249. GGUAACAAUCACCAUAUUCTT against 1700029F12Rik showed a z-score of -1.94. With GGCGGUGAUCCAGGGUUUATT against Klc2 the z-score was 2.62 (active). In the case of GCCUUGUCUAUAGGACUGUTT against Grm6, the z-score is reported as -0.00801. GCUGGUUACAUAAAGCUACTT against Slc25a51 gave a z-score of 0.0694. With GCAUUUGUACAUUGUGACUTT against Ces5a the z-score was -2.28 (active). With GCCACACCAAUAGAAGUGUTT against Csnk1g3 the z-score was -2.42 (active). Sequence GGGAGUUCAACUUGAUGUATT against Irf6 has a z-score of -1.45. For GCUUUCGCCAAUAAAAAAGTT against Slc13a2, the z-score was 0.265. Work on GGAUUUCCCAUCAAAGACGTT against Serpinf2 yielded a z-score of 0.155. Work on GGAAACUUGAUUAUUUAGGTT against Vrk2 yielded a z-score of 0.915. Work on GGGCAAACCUUCUAAACUATT against Ttpa yielded a z-score of 0.505. In the case of GGAACUCCUGGAGCAGAACTT against Tbc1d10b, the z-score is reported as -2.52 (active). Work on CGUUUGAAUAAUUCAGAGUTT against Armcx2 yielded a z-score of -0.152. With GCACAGCUUUUUGGAUCUGTT against Zfyve26 the z-score was -0.75. With GGACAUGAGGACUGUAUCATT against Clec4g the z-score was -3.2 (active). GGAAAAUUGGCCAAAAUAATT against Pdcl showed a z-score of -0.0308.
